# Results from publication PMC11006913.
# Legend:
# Assay in all cases: PBM; 200 nM protein, PBS
# Conditions in all cases: dsDNA, one strand shown
# [1] = molecular target: PITX2 (Homo sapiens, UniProt Q99697 72-157)
# [2] = molecular target: HOXB6 (Homo sapiens, UniProt P17509 132-218)
# [3] = molecular target: HOXA4 (Homo sapiens, UniProt Q00056 201-287, W262R)
# [4] = molecular target: HOXC9 (Homo sapiens, UniProt P31274 178-260, K195R)
# [5] = molecular target: HOXA4 (Homo sapiens, UniProt Q00056 201-287, R217L)
# [6] = molecular target: HOXC9 (Homo sapiens, UniProt P31274 178-260)
# [7] = molecular target: HOXC9 (Homo sapiens, UniProt P31274 178-260, R193K)
# [8] = molecular target: HOXA4 (Homo sapiens, UniProt Q00056 201-287)
# [9] = molecular target: HOXC9 (Homo sapiens, UniProt P31274 178-260, R222W)
# [10] = molecular target: HOXA4 (Homo sapiens, UniProt Q00056 201-287, W262F)
# [11] = molecular target: PRRX1 (Homo sapiens, UniProt P54821 80-166, F113S)
# [12] = molecular target: PRRX1 (Homo sapiens, UniProt P54821 80-166)
# [13] = molecular target: PROP1 (Homo sapiens, UniProt O75360 56-141)
# [14] = molecular target: VAX1 (Homo sapiens, UniProt Q5SQQ9 86-172)
# [15] = molecular target: PROP1 (Homo sapiens, UniProt O75360 56-141, F88S)
# [16] = molecular target: VAX1 (Homo sapiens, UniProt Q5SQQ9 86-172, T142I)
# [17] = molecular target: VAX1 (Homo sapiens, UniProt Q5SQQ9 86-172, K157R)
# [18] = molecular target: ALX3 (Homo sapiens, UniProt O95076 139-225, N203Q)
# [19] = molecular target: ALX3 (Homo sapiens, UniProt O95076 139-225)
# [20] = molecular target: ALX3 (Homo sapiens, UniProt O95076 139-225, N203S)
# ALX3 (Homo sapiens, UniProt O95076 139-225, N203S), sequence (O95076 139-225 N203S): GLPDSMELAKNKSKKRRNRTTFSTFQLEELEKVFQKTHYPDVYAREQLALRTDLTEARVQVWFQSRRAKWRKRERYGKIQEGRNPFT
# HOXA4 (Homo sapiens, UniProt Q00056 201-287, R217L), sequence (Q00056 201-287 R217L): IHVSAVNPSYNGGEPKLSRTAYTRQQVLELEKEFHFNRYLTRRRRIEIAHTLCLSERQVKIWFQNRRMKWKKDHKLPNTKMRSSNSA
# HOXC9 (Homo sapiens, UniProt P31274 178-260, R222W), sequence (P31274 178-260 R222W): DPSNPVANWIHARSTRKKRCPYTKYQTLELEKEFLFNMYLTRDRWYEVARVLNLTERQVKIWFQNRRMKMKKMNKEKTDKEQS
# ALX3 (Homo sapiens, UniProt O95076 139-225), sequence (O95076 139-225): as the sequence (O95076 139-225 N203S) above, with S65N counted along it
# PROP1 (Homo sapiens, UniProt O75360 56-141, F88S), sequence (O75360 56-141 F88S): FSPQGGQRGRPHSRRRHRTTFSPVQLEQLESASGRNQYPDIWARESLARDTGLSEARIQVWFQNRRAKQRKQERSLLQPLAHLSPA
# ALX3 (Homo sapiens, UniProt O95076 139-225, N203Q), sequence (O95076 139-225 N203Q): as the sequence (O95076 139-225 N203S) above, with S65Q counted along it
# HOXB6, sequence (P17509 132-218): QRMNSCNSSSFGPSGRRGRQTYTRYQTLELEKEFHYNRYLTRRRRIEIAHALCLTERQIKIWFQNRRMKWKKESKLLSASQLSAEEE
# HOXC9 (Homo sapiens, UniProt P31274 178-260, R193K), sequence (P31274 178-260 R193K): as the sequence (P31274 178-260 R222W) above, with R16K, W45R counted along it
# PRRX1 (Homo sapiens, UniProt P54821 80-166, F113S), sequence (P54821 80-166 F113S): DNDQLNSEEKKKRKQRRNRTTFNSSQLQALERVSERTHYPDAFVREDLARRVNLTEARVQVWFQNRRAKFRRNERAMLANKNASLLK
# PROP1 (Homo sapiens, UniProt O75360 56-141), sequence (O75360 56-141): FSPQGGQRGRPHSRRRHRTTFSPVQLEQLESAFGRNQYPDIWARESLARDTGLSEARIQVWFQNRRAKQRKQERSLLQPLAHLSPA
# HOXA4 (Homo sapiens, UniProt Q00056 201-287, W262R), sequence (Q00056 201-287 W262R): as the sequence (Q00056 201-287 R217L) above, with L17R, W62R counted along it
# HOXA4 (Homo sapiens, UniProt Q00056 201-287, W262F), sequence (Q00056 201-287 W262F): as the sequence (Q00056 201-287 R217L) above, with L17R, W62F counted along it
# HOXC9 (Homo sapiens, UniProt P31274 178-260), sequence (P31274 178-260): as the sequence (P31274 178-260 R222W) above, with W45R counted along it
# PRRX1 (Homo sapiens, UniProt P54821 80-166), sequence (P54821 80-166): as the sequence (P54821 80-166 F113S) above, with S34F counted along it
# VAX1 (Homo sapiens, UniProt Q5SQQ9 86-172, T142I), sequence (Q5SQQ9 86-172 T142I): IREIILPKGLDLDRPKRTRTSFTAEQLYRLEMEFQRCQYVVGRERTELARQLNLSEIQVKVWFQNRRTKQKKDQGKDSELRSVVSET
# HOXA4 (Homo sapiens, UniProt Q00056 201-287), sequence (Q00056 201-287): as the sequence (Q00056 201-287 R217L) above, with L17R counted along it
# HOXC9 (Homo sapiens, UniProt P31274 178-260, K195R), sequence (P31274 178-260 K195R): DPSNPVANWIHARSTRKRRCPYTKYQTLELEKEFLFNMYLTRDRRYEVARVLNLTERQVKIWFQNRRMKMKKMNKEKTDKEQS
# VAX1 (Homo sapiens, UniProt Q5SQQ9 86-172, K157R), sequence (Q5SQQ9 86-172 K157R): as the sequence (Q5SQQ9 86-172 T142I) above, with I57T, K72R counted along it
# VAX1 (Homo sapiens, UniProt Q5SQQ9 86-172), sequence (Q5SQQ9 86-172): as the sequence (Q5SQQ9 86-172 T142I) above, with I57T counted along it
sequence,measurement,setting,value
CGGCCTGC,binding signal,[1],"7.72 upbm affinity estimate (log intensity, higher = more binding, comparable within an allelic series)"
CTCGGGCC,binding signal,[2],"8.82 upbm affinity estimate (log intensity, higher = more binding, comparable within an allelic series)"
CCCAGCCG,binding signal,[3],"9.73 upbm affinity estimate (log intensity, higher = more binding, comparable within an allelic series)"
same,binding signal,[4],"9.41 upbm affinity estimate (log intensity, higher = more binding, comparable within an allelic series)"
same,binding signal,[5],"9.56 upbm affinity estimate (log intensity, higher = more binding, comparable within an allelic series)"
same,binding signal,[6],"9.56 upbm affinity estimate (log intensity, higher = more binding, comparable within an allelic series)"
same,binding signal,[1],"8.01 upbm affinity estimate (log intensity, higher = more binding, comparable within an allelic series)"
same,binding signal,[7],"9.38 upbm affinity estimate (log intensity, higher = more binding, comparable within an allelic series)"
same,binding signal,[8],"9.64 upbm affinity estimate (log intensity, higher = more binding, comparable within an allelic series)"
same,binding signal,[9],"9.62 upbm affinity estimate (log intensity, higher = more binding, comparable within an allelic series)"
same,binding signal,[10],"9.72 upbm affinity estimate (log intensity, higher = more binding, comparable within an allelic series)"
CCGGGCGC,binding signal,[3],"9.61 upbm affinity estimate (log intensity, higher = more binding, comparable within an allelic series)"
same,binding signal,[4],"9.34 upbm affinity estimate (log intensity, higher = more binding, comparable within an allelic series)"
same,binding signal,[5],"9.64 upbm affinity estimate (log intensity, higher = more binding, comparable within an allelic series)"
same,binding signal,[6],"9.51 upbm affinity estimate (log intensity, higher = more binding, comparable within an allelic series)"
same,binding signal,[7],"9.31 upbm affinity estimate (log intensity, higher = more binding, comparable within an allelic series)"
same,binding signal,[8],"9.56 upbm affinity estimate (log intensity, higher = more binding, comparable within an allelic series)"
same,binding signal,[9],"9.66 upbm affinity estimate (log intensity, higher = more binding, comparable within an allelic series)"
same,binding signal,[10],"9.82 upbm affinity estimate (log intensity, higher = more binding, comparable within an allelic series)"
CGGGAAGC,binding signal,[11],"9.35 upbm affinity estimate (log intensity, higher = more binding, comparable within an allelic series)"
same,binding signal,[12],"9.64 upbm affinity estimate (log intensity, higher = more binding, comparable within an allelic series)"
GGGGGGAC,binding signal,[4],"9.27 upbm affinity estimate (log intensity, higher = more binding, comparable within an allelic series)"
same,binding signal,[6],"9.04 upbm affinity estimate (log intensity, higher = more binding, comparable within an allelic series)"
same,binding signal,[7],"9.37 upbm affinity estimate (log intensity, higher = more binding, comparable within an allelic series)"
same,binding signal,[13],"6.32 upbm affinity estimate (log intensity, higher = more binding, comparable within an allelic series)"
same,binding signal,[14],"6.83 upbm affinity estimate (log intensity, higher = more binding, comparable within an allelic series)"
same,binding signal,[9],"9.31 upbm affinity estimate (log intensity, higher = more binding, comparable within an allelic series)"
same,binding signal,[15],"5.57 upbm affinity estimate (log intensity, higher = more binding, comparable within an allelic series)"
same,binding signal,[16],"7.14 upbm affinity estimate (log intensity, higher = more binding, comparable within an allelic series)"
same,binding signal,[17],"7.04 upbm affinity estimate (log intensity, higher = more binding, comparable within an allelic series)"
CTGCGGAC,binding signal,[2],"8.8 upbm affinity estimate (log intensity, higher = more binding, comparable within an allelic series)"
GTCCGGAC,binding signal,[4],"9.77 upbm affinity estimate (log intensity, higher = more binding, comparable within an allelic series)"
same,binding signal,[6],"9.72 upbm affinity estimate (log intensity, higher = more binding, comparable within an allelic series)"
same,binding signal,[7],"9.8 upbm affinity estimate (log intensity, higher = more binding, comparable within an allelic series)"
same,binding signal,[13],"6.74 upbm affinity estimate (log intensity, higher = more binding, comparable within an allelic series)"
same,binding signal,[9],"9.89 upbm affinity estimate (log intensity, higher = more binding, comparable within an allelic series)"
same,binding signal,[15],"6.7 upbm affinity estimate (log intensity, higher = more binding, comparable within an allelic series)"
CCCTCGGC,binding signal,[11],"9.22 upbm affinity estimate (log intensity, higher = more binding, comparable within an allelic series)"
same,binding signal,[12],"9.48 upbm affinity estimate (log intensity, higher = more binding, comparable within an allelic series)"
CGTCGCGC,binding signal,[18],"7.76 upbm affinity estimate (log intensity, higher = more binding, comparable within an allelic series)"
same,binding signal,[19],"7.7 upbm affinity estimate (log intensity, higher = more binding, comparable within an allelic series)"
same,binding signal,[20],"7.8 upbm affinity estimate (log intensity, higher = more binding, comparable within an allelic series)"
AGCGCCCG,binding signal,[2],"8.92 upbm affinity estimate (log intensity, higher = more binding, comparable within an allelic series)"
CGCTGCGC,binding signal,[18],"7.75 upbm affinity estimate (log intensity, higher = more binding, comparable within an allelic series)"
same,binding signal,[19],"7.66 upbm affinity estimate (log intensity, higher = more binding, comparable within an allelic series)"
same,binding signal,[14],"7.4 upbm affinity estimate (log intensity, higher = more binding, comparable within an allelic series)"
same,binding signal,[16],"7.38 upbm affinity estimate (log intensity, higher = more binding, comparable within an allelic series)"
same,binding signal,[20],"7.74 upbm affinity estimate (log intensity, higher = more binding, comparable within an allelic series)"
same,binding signal,[17],"7.41 upbm affinity estimate (log intensity, higher = more binding, comparable within an allelic series)"
GGGGGCCA,binding signal,[3],"9.65 upbm affinity estimate (log intensity, higher = more binding, comparable within an allelic series)"
same,binding signal,[5],"9.62 upbm affinity estimate (log intensity, higher = more binding, comparable within an allelic series)"
same,binding signal,[8],"9.83 upbm affinity estimate (log intensity, higher = more binding, comparable within an allelic series)"
same,binding signal,[10],"9.79 upbm affinity estimate (log intensity, higher = more binding, comparable within an allelic series)"
ACGCCGGG,binding signal,[3],"9.71 upbm affinity estimate (log intensity, higher = more binding, comparable within an allelic series)"
same,binding signal,[5],"9.86 upbm affinity estimate (log intensity, higher = more binding, comparable within an allelic series)"
same,binding signal,[8],"9.92 upbm affinity estimate (log intensity, higher = more binding, comparable within an allelic series)"
same,binding signal,[10],"9.88 upbm affinity estimate (log intensity, higher = more binding, comparable within an allelic series)"
CGCTCCGC,binding signal,[2],"9.09 upbm affinity estimate (log intensity, higher = more binding, comparable within an allelic series)"
CGGGCCCC,binding signal,[11],"9.02 upbm affinity estimate (log intensity, higher = more binding, comparable within an allelic series)"
same,binding signal,[12],"9.32 upbm affinity estimate (log intensity, higher = more binding, comparable within an allelic series)"
GCAGTGGC,binding signal,[14],"7.24 upbm affinity estimate (log intensity, higher = more binding, comparable within an allelic series)"
same,binding signal,[16],"7.19 upbm affinity estimate (log intensity, higher = more binding, comparable within an allelic series)"
same,binding signal,[17],"7.24 upbm affinity estimate (log intensity, higher = more binding, comparable within an allelic series)"
AGGCGCCC,binding signal,[18],"7.72 upbm affinity estimate (log intensity, higher = more binding, comparable within an allelic series)"
same,binding signal,[19],"7.55 upbm affinity estimate (log intensity, higher = more binding, comparable within an allelic series)"
same,binding signal,[20],"7.72 upbm affinity estimate (log intensity, higher = more binding, comparable within an allelic series)"
AGGGCCCG,binding signal,[14],"6.78 upbm affinity estimate (log intensity, higher = more binding, comparable within an allelic series)"
same,binding signal,[16],"7.02 upbm affinity estimate (log intensity, higher = more binding, comparable within an allelic series)"
same,binding signal,[17],"6.91 upbm affinity estimate (log intensity, higher = more binding, comparable within an allelic series)"
CGCAGCGC,binding signal,[13],"6.83 upbm affinity estimate (log intensity, higher = more binding, comparable within an allelic series)"
same,binding signal,[15],"6.74 upbm affinity estimate (log intensity, higher = more binding, comparable within an allelic series)"
CATGATCA,binding signal,[18],"8.19 upbm affinity estimate (log intensity, higher = more binding, comparable within an allelic series)"
same,binding signal,[19],"9.26 upbm affinity estimate (log intensity, higher = more binding, comparable within an allelic series)"
same,binding signal,[20],"8.21 upbm affinity estimate (log intensity, higher = more binding, comparable within an allelic series)"
GCGCTGCC,binding signal,[1],"8 upbm affinity estimate (log intensity, higher = more binding, comparable within an allelic series)"
